We go through 4 compounds from PubChem BioAssay (NCATS).

Experiment [1] in a line: AP1 Signaling Pathway (AID 357).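 Further: ME-180 reporter cells stimulated with EGF at its EC50 level; on the % scale 0 is the no-effect control and ±100 the full control effect.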 As to conditions: ME-180 AP-1-bla reporter, EGF-induced, beta-lactamase ratio, 5 h. In outline: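 In this screen, ME-180 cells in Opti-MEM with 0.5% dialyzed FBS received EC50 EGF and compound titrations for 5 h. AP-1 reporter beta-lactamase was detected via CCF4 ratio, giving AC50 for positive and negative modulators.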
Experiment [2] addresses Cytochrome P450 1A2 (Homo sapiens) (UniProt P05177). In words: p450-cyp1a2 (AID 410; calls by dose curve; further: potency means the concentration at half of the fitted maximal effect;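 on activity change, negative = inhibition: -100% = full effect of reference inhibitor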). Particulars: recombinant CYP1A2, luciferin-ME demethylation, luminescence; series mostly up to 57 µM. In outline: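 Luminescent readout of luciferin formed from Luciferin-ME by human CYP1A2; data normalized against complete inhibition by 57 uM furafylline. Enzyme 20nM, substrate 100uM at Km, 100mM KPO4 buffer, 60 min reaction at room temperature.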

A short description of experiment [3]: NFAT Signaling Pathway (AID 444).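 Further: carbachol stimulus at about its EC50 of 1 µM final; on the % scale 0 is the no-effect control and ±100 the full control effect.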 As to conditions: Jurkat NFAT-bla M1, carbachol, beta-lactamase ratio, 5 h. In outline: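 Jurkat cells with NFAT-driven β-lactamase reporter and co-expressed M1 receptor, stimulated with carbachol (final 1 uM, ~EC50), compound titration, 5 h at 37 °C. CCF4 loaded 1 h at RT; 460/530 nm ratio gave %activity and AC50.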
Experiment [4] can be described thus: Stat Signaling Pathway (AID 446).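 Further: ME-180 cervical cancer cells given 40 pM IL-6 alongside compound; SIE-controlled beta-lactamase reporter measured as 460/530 nm FRET emission ratio; on the % scale 0 is the no-effect control and ±100 the full control effect.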 As to conditions: ME-180 SIE beta-lactamase reporter, IL-6 stimulated, 5 h. In outline:
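Screening format detects activators and inhibitors alike: ME-180 SIE-bla cells stimulated at 40 pM IL-6 for 5 hrs with compound, then dual-emission beta-lactamase read at 405 nm excitation.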

Experiment [5] deals with Mitogen-activated protein kinase 10 (Mus musculus) (UniProt Q61831). Put plainly: JNK3 AlphaScreen Assay (AID 530).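 Further: kinase came from lysate of stimulated human HepG2 cells; signal reports phosphorylation of biotinylated GST-cJun 1-79 at Ser73 with 10 µM ATP; on the % scale 0 is the no-effect control and ±100 the full control effect.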 As to conditions: JNK3 lysate, c-Jun phosphorylation; series mostly up to 57.1 µM. In outline: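 Pre-activated (IL-1β/TNFα) JNK3 in HepG2 lysates phosphorylates biotin-GST-cJun(1-79), 10 uM ATP; anti-phospho-cJun(Ser73) AlphaScreen read at room temperature, pH 7.6 Tris buffer. Compounds pre-incubated 15 min as titrations.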
A general note: In Alpha technology, singlet oxygen from a donor bead excites a nearby acceptor bead.

Experiment [6] addresses 3',5'-cyclic-AMP phosphodiesterase 4B (Homo sapiens) (UniProt Q07343). In words: qHTS Assay for Inhibitors of PDE-IV (AID 607; active means well fitted activation curve with a large enough effect in the main read-out, with a control signal flat, not every such curve was filed as active; further: % of control where 0% means no effect). As to conditions: HEK293 ACTOne CNG channel cells, membrane potential fluorescence; series mostly up to 22.9 µM. In outline: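 The readout is membrane depolarisation from a cAMP-sensing CNG channel, detected with a potential dye at ex 535/em 590. Cells were HEK293-derived (endogenous PDE-IV) at 1000 cells/well, titrated up to 22.9 uM final.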

Experiment [7] deals with Guanine nucleotide-binding protein G(i) subunit alpha-1 (Homo sapiens) (UniProt P63096). In words: qHTS Assay for Inhibitors of RGS12 GoLoco Motif Activity (Green Fluorophore) (AID 879; active means well fitted curve in the direction sought with a large enough effect; an effect the other way counts as inactive or inconclusive;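 further: 0% = labeled peptide with Gαi1 and full inhibition = labeled peptide alone without protein; negative values mean loss of peptide binding seen as reduced polarization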). As to conditions: Galphai1/FITC-RGS12 GoLoco peptide, fluorescence polarization; series mostly up to 57.1 µM. In outline: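 Fluorescence polarization assay: 50 nM Gαi1 with 10 nM FITC-labeled RGS12 GoLoco peptide in 10 mM Tris pH 7.5, 150 mM NaCl, 0.1 mM GDP, 0.05% NP40, 10 min at room temperature with compound.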
Guanine nucleotide-binding protein G(i) subunit alpha-1 (Homo sapiens), sequence (P63096 whole entry, looked up): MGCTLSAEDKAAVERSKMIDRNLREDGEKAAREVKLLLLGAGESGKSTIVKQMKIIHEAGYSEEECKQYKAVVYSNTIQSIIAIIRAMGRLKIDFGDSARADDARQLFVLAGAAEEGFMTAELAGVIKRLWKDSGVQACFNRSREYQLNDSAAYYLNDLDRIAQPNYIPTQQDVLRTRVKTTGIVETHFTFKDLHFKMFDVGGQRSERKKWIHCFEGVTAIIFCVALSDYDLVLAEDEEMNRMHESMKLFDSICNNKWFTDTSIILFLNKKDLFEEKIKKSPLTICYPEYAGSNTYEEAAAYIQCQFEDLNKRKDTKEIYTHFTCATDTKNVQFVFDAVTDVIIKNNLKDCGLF

Experiment [8] concerns the target Pyruvate kinase (Leishmania mexicana) (UniProt Q27686). Put plainly: qHTS Validation Assay for Inhibitors of Leishmania Mexicana Pyruvate Kinase (AID 945; active means well fitted curve in the direction sought with a large enough effect; an effect the other way counts as inactive or inconclusive;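 further: 0% = DMSO only neutral control wells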). Particulars: purified L. mexicana pyruvate kinase, enzyme activity, E451W mutant enzyme; series mostly up to 57.5 µM. In outline:
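The enzyme is a highly purified E451W mutant of LmPYK used at 0.2 nM. It converts 0.5 mM PEP and 0.1 mM ADP over 1 h at room temperature; product ATP is quantified by luciferase luminescence relative to DMSO controls.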
In general terms: In qHTS, concentration-response curves come from the screen itself.

In experiment [9] the target is Pyruvate kinase PKM (Homo sapiens) (UniProt P14618). In words: qHTS Assay for Activators of Human Muscle Pyruvate Kinase (AID 954; active means well fitted curve in the direction sought with a large enough effect, not every such curve was filed as active;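 further: 0% = uninhibited enzyme and -100% = no enzyme or full thiadiazolimine inhibition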). Particulars: purified human muscle pyruvate kinase, luciferase-coupled luminescence, 1 h; series mostly up to 57.5 µM. In outline:
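Reaction: 0.1 nM purified PKM2 with 0.5 mM phosphoenolpyruvate and 0.1 mM ADP, room temperature, 1 h. Readout: luciferase-based ATP luminescence after stop reagent. Activators judged against a 0.3 nM enzyme column.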

In experiment [10] the target is alpha-glucosidase (Oryza sativa, rice) (UniProt Q653V4). Put plainly: Counterscreen for Glucocerebrosidase Inhibitors: qHTS Assay for Rice alpha-Glucosidase at pH 5.0 (AID 997; active means well fitted curve in the direction sought with a large enough effect; an effect the other way counts as inactive or inconclusive;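 further: 0% = full activity with enzyme and -100% = basal without enzyme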). As to conditions: rice alpha-glucosidase enzyme activity; series mostly up to 76.9 µM. In outline: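 Rice alpha-glucosidase (4 nM final) with 400 uM 4-methylumbelliferyl-alpha-D-glucopyranoside in citrate buffer pH 5.0, 20 min at room temperature, stopped at pH 10; fluorescence 365/440 nm, compounds 0.7 nM–77 uM, AC50 from Hill fits.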
On the technique in general: A counterscreen serves to expose hits that act by an unwanted route or on another target.

The nature of experiment [11]: qHTS Assay for Lipid Storage Modulators (AID 1519; calls by dose curve). Particulars: Drosophila S3 cells, BODIPY lipid droplet/cell ratio, laser cytometry, cells loaded with oleic acid; for activity change, negative = inhibition: at 25.7 µM (top of the series). In outline:
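Cells seeded at 5,000 per well were treated with compounds over a concentration series and loaded with oleic acid (400 uM, as added). Lipid droplet fluorescence (488 nm excitation, 500-530 nm channel) was read by laser-scanning cytometry and normalized to 20 uM Triacsin C.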

For experiment [12], the target named is ATP-dependent 6-phosphofructokinase (Trypanosoma brucei brucei) (UniProt O15648). In words: qHTS Assay to Find Inhibitors of T. brucei phosphofructokinase: hit validation (AID 492961; active means well fitted curve in the direction sought with a large enough effect; an effect the other way counts as inactive or inconclusive). As to conditions: T. brucei PFK, ADP-Glo luminescence; series mostly up to 24.3 µM. In outline:
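Inhibition of parasite PFK is measured as reduced ADP formation, quantified via luciferase after ATP depletion. Assay used 0.1 mM ATP, 0.5 mM F6P, 1.25 nM enzyme, 45 min incubation.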

For experiment [13], the target named is Ubiquitin carboxyl-terminal hydrolase 1 (Homo sapiens) (UniProt O94782). Put plainly: Inhibitors of USP1/UAF1: Pilot qHTS (AID 504865; active means well fitted curve in the direction sought with a large enough effect; an effect the other way counts as inactive or inconclusive;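 further: rhodamine fluorescence freed from ubiquitin-rhodamine substrate followed over time; top concentration of the series differs between compounds; on the % scale 0 is the no-effect control and ±100 the full control effect; nearly all actives have a fitted effect of over 35% in size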). Particulars: purified USP1/UAF1, Ub-rhodamine cleavage fluorescence; series mostly up to 54.9 µM. In outline: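 Enzyme-free wells gave the negative control, while test wells held 1nM USP1/UAF1 preincubated with compound for 15 min at room temperature. Ub-Rho at 150nM final started the reaction, and fluorescence at 480/540 nm was recorded kinetically.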

The target of experiment [14] is Luciferin 4-monooxygenase (Photinus pyralis) (UniProt P08659). In words: Biochemical firefly luciferase enzyme assay for NPC (AID 624030; active means well fitted curve in the direction sought with a large enough effect; an effect the other way counts as inactive or inconclusive;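 further: purified P. pyralis luciferase at 10 nM with luciferin and ATP substrate; 0% = DMSO and -100% = full luciferase inhibition by PTC124 control; nearly all actives have a fitted effect of over 70% in size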). As to conditions: purified P. pyralis luciferase, luminescence, 5 min; series mostly up to 58.6 µM. In outline:
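Purified P. pyralis luciferase at 10 nM in 50 mM Tris Acetate (final), luminescence read within 5 minutes of enzyme addition to compounds. Activity normalised to PTC124 versus DMSO; concentration-response curves classed by r2, magnitude and activity.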

A short description of experiment [15]: qHTS profiling for inhibitors of Plasmodium falciparum proliferation (AID 504749; active means well fitted curve in the direction sought with a large enough effect; an effect the other way counts as inactive or inconclusive;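 further: 0% = DMSO vehicle and full inhibition = artemisinin control; nearly all actives have a fitted effect of over 60% in size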). As to conditions: P. falciparum in erythrocytes, SYBR Green DNA, 72 h, at 28.7 µM (top of the series). In outline:
(§1)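 P. falciparum-infected erythrocytes (0.3% parasitemia, 2.5% hematocrit) incubated with compound 72 h at 37 C, 5% CO2. Parasite DNA detected by SYBR Green after lysis, overnight at room temperature; normalised to 0.29 uM artemisinin and DMSO.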

The subject of experiment [16] is AS120. Described as above. As to conditions: P. falciparum in erythrocytes, SYBR Green DNA, 72 h; series mostly up to 28.7 µM. In outline: as §1
Experiment [17] deals with CP238. The experiment is described as above. As to conditions: P. falciparum in erythrocytes, SYBR Green DNA, 72 h; series mostly up to 12.8 µM. In outline:
as §1

Experiment [18] concerns FAB9. The description is as above. As to conditions: P. falciparum in erythrocytes, SYBR Green DNA, 72 h; series mostly up to 12.8 µM. In outline:
as §1

Experiment [19] concerns the target Glucocorticoid receptor (Homo sapiens) (UniProt P04150). In words: GR-GFP Redistribution (AID 450;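 active means compounds whose dose series gives a full or clear partial fitted curve of increased nuclear translocation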; further: potency means the concentration at half of the fitted maximal effect). As to conditions: U2OS GR-GFP nuclear translocation, laser cytometry, 2 h.
Where [20] appears, read: measured here: cell count channel max response.
The mark [21] stands for this setting: measured here: lipid channel max response.

Where “and” joins values, the source holds several entries; their conditions need not be identical. Identical values can stand only once. Records with an inconclusive call do not appear. Calls of active or inactive are those of the source. Unless noted, the call rests on the fitted dose curve; in most records, active means well fitted curve in either direction with a large enough effect (not every such curve was filed as active); inconclusive means small, poorly fitted or top-dose-only effect, or another doubt; inactive means flat fitted curve, though single readings scatter.

Cytochrome P450 1A2 (Homo sapiens), sequence (P05177 whole entry, looked up): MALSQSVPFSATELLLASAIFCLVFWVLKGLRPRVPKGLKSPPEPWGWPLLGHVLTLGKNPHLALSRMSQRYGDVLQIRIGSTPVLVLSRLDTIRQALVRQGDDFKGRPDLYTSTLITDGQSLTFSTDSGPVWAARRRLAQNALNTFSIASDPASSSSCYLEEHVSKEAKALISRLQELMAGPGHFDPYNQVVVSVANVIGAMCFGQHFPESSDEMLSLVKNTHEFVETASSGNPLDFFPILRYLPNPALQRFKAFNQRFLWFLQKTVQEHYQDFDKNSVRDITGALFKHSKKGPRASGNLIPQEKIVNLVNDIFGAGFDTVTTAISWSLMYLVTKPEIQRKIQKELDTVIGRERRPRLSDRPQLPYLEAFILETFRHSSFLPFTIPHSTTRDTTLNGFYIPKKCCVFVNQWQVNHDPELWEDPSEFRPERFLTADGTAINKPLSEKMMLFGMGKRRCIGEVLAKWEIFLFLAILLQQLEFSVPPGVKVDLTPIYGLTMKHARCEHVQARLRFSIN
3',5'-cyclic-AMP phosphodiesterase 4B (Homo sapiens), sequence (Q07343 whole entry, looked up): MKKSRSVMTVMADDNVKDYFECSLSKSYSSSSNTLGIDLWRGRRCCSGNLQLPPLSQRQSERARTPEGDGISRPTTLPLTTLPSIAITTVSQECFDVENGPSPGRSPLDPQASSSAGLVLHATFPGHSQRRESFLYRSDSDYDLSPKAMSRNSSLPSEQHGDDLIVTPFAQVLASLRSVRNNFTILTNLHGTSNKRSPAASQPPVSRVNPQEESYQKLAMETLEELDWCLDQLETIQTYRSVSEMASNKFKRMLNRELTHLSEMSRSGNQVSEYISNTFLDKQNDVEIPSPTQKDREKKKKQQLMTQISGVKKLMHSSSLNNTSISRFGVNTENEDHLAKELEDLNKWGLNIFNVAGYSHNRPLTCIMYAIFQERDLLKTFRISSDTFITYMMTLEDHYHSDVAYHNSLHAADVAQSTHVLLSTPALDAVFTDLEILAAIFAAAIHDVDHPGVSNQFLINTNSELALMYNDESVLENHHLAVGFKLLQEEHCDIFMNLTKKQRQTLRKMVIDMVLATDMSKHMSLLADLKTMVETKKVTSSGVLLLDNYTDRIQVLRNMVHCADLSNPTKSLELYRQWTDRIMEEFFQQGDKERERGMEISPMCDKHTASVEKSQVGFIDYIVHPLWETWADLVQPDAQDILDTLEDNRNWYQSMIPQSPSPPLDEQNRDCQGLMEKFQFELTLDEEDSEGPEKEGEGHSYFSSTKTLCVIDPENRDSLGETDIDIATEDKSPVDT
Pyruvate kinase (Leishmania mexicana), sequence (Q27686 2-499 E452W): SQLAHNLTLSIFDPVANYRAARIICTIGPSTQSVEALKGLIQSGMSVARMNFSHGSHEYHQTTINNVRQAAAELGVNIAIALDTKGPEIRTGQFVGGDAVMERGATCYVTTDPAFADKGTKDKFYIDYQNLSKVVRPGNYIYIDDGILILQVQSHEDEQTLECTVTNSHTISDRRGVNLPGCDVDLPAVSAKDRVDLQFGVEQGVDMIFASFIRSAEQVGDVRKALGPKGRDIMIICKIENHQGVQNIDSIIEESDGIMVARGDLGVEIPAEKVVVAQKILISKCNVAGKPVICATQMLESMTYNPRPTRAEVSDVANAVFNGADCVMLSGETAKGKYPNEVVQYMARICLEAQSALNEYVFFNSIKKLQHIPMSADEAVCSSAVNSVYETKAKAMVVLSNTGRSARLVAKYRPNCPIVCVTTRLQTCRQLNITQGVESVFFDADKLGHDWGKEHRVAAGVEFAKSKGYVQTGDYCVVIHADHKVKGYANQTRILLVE
Pyruvate kinase PKM (Homo sapiens), sequence (P14618 whole entry, looked up): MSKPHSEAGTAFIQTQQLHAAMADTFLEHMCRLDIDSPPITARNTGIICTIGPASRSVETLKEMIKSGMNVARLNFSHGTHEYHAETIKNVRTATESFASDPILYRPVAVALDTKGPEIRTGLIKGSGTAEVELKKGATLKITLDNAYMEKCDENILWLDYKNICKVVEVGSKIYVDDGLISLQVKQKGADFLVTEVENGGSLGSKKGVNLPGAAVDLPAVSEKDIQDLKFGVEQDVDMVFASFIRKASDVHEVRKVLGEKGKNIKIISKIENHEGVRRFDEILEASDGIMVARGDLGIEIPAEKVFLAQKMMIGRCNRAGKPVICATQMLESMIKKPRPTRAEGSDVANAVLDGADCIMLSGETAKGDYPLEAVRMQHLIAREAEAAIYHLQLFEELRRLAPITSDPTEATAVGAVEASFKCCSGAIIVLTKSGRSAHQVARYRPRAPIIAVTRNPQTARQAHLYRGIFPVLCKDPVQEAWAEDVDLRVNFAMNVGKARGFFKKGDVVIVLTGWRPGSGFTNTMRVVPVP
Glucocorticoid receptor (Homo sapiens), sequence (P04150 whole entry, looked up): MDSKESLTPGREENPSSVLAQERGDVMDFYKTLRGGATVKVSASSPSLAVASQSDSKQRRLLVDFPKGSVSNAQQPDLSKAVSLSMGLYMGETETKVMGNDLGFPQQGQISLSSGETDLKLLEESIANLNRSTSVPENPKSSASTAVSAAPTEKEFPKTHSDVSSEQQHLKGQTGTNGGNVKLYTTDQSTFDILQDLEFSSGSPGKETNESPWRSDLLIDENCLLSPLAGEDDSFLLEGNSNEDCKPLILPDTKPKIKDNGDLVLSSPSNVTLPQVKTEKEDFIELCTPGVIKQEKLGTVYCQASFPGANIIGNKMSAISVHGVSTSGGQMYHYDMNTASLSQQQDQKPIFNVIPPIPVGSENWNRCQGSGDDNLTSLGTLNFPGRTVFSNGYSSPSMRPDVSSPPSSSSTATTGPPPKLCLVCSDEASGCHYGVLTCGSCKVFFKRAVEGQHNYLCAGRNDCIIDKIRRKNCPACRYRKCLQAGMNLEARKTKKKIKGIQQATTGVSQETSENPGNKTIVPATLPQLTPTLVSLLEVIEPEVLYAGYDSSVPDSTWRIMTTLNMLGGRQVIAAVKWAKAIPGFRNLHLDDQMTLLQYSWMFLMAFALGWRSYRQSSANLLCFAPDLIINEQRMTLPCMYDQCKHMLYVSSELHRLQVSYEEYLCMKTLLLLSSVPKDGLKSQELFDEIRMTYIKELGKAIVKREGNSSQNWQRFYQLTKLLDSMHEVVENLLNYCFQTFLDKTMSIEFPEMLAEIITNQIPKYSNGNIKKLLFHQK
ATP-dependent 6-phosphofructokinase (Trypanosoma brucei brucei), sequence (O15648 whole entry, looked up): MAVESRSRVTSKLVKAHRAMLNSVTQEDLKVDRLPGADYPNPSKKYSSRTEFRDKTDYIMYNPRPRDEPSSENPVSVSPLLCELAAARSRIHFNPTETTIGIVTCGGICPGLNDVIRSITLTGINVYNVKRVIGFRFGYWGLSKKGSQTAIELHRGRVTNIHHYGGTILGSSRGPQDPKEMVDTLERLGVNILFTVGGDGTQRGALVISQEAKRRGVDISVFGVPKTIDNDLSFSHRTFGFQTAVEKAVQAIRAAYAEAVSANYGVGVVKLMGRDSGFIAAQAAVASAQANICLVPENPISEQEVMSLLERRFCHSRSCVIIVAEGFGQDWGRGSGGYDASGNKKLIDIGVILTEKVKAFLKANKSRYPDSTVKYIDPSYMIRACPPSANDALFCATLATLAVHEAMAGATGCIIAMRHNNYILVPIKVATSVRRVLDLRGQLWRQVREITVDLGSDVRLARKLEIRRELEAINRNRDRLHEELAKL
Luciferin 4-monooxygenase (Photinus pyralis), sequence (P08659 whole entry, looked up): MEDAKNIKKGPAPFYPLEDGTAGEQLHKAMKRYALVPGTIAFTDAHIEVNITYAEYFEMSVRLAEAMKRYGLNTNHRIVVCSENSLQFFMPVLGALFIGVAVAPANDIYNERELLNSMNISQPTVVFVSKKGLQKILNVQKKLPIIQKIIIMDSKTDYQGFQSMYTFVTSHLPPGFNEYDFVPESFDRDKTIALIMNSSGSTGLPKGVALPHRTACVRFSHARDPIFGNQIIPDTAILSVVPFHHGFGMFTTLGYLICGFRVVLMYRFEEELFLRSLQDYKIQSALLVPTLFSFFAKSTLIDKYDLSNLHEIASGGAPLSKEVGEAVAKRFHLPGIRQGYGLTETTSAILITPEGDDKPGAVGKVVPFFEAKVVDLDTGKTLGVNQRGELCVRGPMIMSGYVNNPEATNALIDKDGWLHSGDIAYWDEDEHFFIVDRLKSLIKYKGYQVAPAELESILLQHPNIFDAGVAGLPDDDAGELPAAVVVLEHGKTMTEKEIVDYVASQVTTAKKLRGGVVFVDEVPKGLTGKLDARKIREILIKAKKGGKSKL

Turning to `Cc1cccc(C)c1OC[C@H](C)N`, the activity change, negative = inhibition in experiment [1] (at 17.2 µM (top of the series)) is 5.64% (inactive); in [1] (at 38 µM (top of the series)), 1.06% (inactive); in experiment [3] (at 17.2 µM (top of the series)), 1.67% (inactive); in experiment [3] (at 38 µM (top of the series)), 15.4% (inactive); in experiment [11], -0.862% (inactive). For the same compound, the Potency in experiment [2] was 2.51 µM (active) and 398 nM (active). Further, the results for the activity, negative = inhibition in experiment [4] (at 17.2 µM (top of the series)) and in [4] (at 38 µM (top of the series)) were 3.2% (inactive) and -14.2% (inactive), respectively. For the same compound, the Potency result in experiment [5], in experiment [6] and in experiment [7] was “inactive” throughout. Moreover, the call in experiment [8], in [9] and in [10] was inactive. Besides, the max response in experiment [11] (setting [20]) was -4.34%; in experiment [11] (setting [21]) it was -6.28%.

Take `O[C@@](CCN1CCCCC1)(c1ccccc1)C1CCCCC1`: the activity change, negative = inhibition in experiment [1] (at 17.2 µM (top of the series)) was 7.19% (inactive); in experiment [1] (at 38 µM (top of the series)) it was 17.8% (inactive); in [3] (at 17.2 µM (top of the series)), -51.7% (active); in experiment [3] (at 38 µM (top of the series)), -75.1% (active); in experiment [11], -1.35% (inactive). The Potency result in [2], in experiment [5], in [6] and in experiment [7] was “inactive” in each case. For the same compound, the results for the activity, negative = inhibition in experiment [4] (at 17.2 µM (top of the series)) and in [4] (at 38 µM (top of the series)) were -9.32% (inactive) and 15.1% (inactive), respectively. For the same compound, the compound was classed as inactive in [8], in [9] and in [10]. In addition, the max response in experiment [11] (setting [20]) was -17.3%; in experiment [11] (setting [21]), -19.7%.

Take `N[C@@H](CO)C(=O)NNCc1ccc(O)c(O)c1O`: the activity change, negative = inhibition in [1] (at 17.2 µM (top of the series)) is 2.07% (inactive); in experiment [1] (at 38 µM (top of the series)) it was 14.8% (inactive); in [3] (at 17.2 µM (top of the series)), -8.03% (inactive); in [3] (at 38 µM (top of the series)), -7.62% (inactive); in [11] it was -1.23% (inactive). Further, the Potency result in experiment [2], in [6], in experiment [13], in experiment [16], in [17] and in experiment [18] was “inactive” each time. For the same compound, the activity, negative = inhibition was -0.902% (inactive) in experiment [4] (at 17.2 µM (top of the series)), 4.31% (inactive) in [4] (at 38 µM (top of the series)), 21.9% (inactive) in experiment [15] (parasite line A) and 19.7% (inactive) in experiment [15] (parasite line B). The call in [8], in experiment [9], in experiment [10], in experiment [12] and in experiment [14] was inactive. Also, the max response in experiment [11] (setting [20]) is -4.75%; in [11] (setting [21]), -6.43%.

Turning to `CO[C@]1(NC(=O)CSCC#N)C(=O)N2C(C(=O)O)=C(CSc3nnnn3C)CS[C@H]21`, the activity change, negative = inhibition in experiment [1] (at 17.2 µM (top of the series)) was 6.3% (inactive); in experiment [1] (at 38 µM (top of the series)), 6.07% (inactive); in experiment [3] (at 17.2 µM (top of the series)) it was -17.5% (inactive); in experiment [3] (at 38 µM (top of the series)) it was -10.8% (inactive); in [11], -1.05% (inactive). For the same compound, the Potency result in experiment [2], in experiment [5], in [6], in experiment [7], in [13] and in experiment [16] was “inactive” in each case. Moreover, the Potency entry in experiment [17] and in experiment [18] was “inactive” each time. In addition, the activity, negative = inhibition in experiment [4] (at 17.2 µM (top of the series)) is -13.5% (inactive); in experiment [4] (at 38 µM (top of the series)) it was 0.96% (inactive); in experiment [15] (parasite line A) it was 11.9% (inactive); in experiment [15] (parasite line B), 2.32% (inactive). Also, the Potency in experiment [19] was > 46 µM (inactive) and > 20.6 µM (inactive). The compound was called inactive in experiment [8], in experiment [9], in experiment [10], in [12] and in experiment [14]. In addition, the max response in experiment [11] (setting [20]) is -7.44%; in experiment [11] (setting [21]) it was -5.83%.
